Drawing on paper PMC7862700, “An all-to-all approach to the identification of sequence-specific readers for epigenetic DNA modifications on cytosine”, this text covers binding signal for one sequence.

Assay in all cases: DAPPL (digital affinity profiling via proximity ligation, sequencing); 10 mM Tris-HCl pH 7.5, 50 mM NaCl, 1 mM DTT, 4% glycerol, room temperature, 30 min; GST-TFs on glutathione beads, 16-mer random dsDNA library, 0.1% formaldehyde crosslink after washing; high values mean tight binding
One assay addresses T1, FLI1 (Homo sapiens, UniProt Q01543 1-452).
T1 sequence: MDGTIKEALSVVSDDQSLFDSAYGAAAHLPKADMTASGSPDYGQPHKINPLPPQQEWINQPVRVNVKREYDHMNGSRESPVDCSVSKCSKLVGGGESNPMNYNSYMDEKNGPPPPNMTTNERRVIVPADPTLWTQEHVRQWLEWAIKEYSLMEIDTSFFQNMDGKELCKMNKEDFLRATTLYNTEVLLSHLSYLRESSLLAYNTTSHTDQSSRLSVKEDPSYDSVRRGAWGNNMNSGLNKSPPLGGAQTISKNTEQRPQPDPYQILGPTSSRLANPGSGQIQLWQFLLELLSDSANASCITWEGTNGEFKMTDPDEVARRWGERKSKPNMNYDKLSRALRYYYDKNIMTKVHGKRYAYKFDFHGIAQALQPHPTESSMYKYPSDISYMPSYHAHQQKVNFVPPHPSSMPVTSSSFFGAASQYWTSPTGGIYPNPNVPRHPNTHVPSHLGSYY
The following applies: protein: recombinant; tags: N-terminal GST; dsDNA, one strand shown. The essentials:
(§1)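 In yeast, human transcription factors were expressed with a GST fusion, then pulled down on glutathione beads and given DNA barcodes. Pooled with a tag-only sample, they were exposed to 200 nmole of a 16-mer random double-stranded DNA library (Tris/NaCl/DTT/glycerol buffer, room temperature, 30 min), washed, crosslinked with 0.1% formaldehyde, proximity-ligated using BsaI/T4 ligase for 1 h at 37 °C, PCR-amplified and read on an Illumina NextSeq500. Each hexamer's frequency of reads for a factor, divided by the matching frequency for the tag-only sample, gives the binding signal.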

For another assay, the target named is T2, ELK1 (Homo sapiens, UniProt P19419 1-428).
T2 sequence: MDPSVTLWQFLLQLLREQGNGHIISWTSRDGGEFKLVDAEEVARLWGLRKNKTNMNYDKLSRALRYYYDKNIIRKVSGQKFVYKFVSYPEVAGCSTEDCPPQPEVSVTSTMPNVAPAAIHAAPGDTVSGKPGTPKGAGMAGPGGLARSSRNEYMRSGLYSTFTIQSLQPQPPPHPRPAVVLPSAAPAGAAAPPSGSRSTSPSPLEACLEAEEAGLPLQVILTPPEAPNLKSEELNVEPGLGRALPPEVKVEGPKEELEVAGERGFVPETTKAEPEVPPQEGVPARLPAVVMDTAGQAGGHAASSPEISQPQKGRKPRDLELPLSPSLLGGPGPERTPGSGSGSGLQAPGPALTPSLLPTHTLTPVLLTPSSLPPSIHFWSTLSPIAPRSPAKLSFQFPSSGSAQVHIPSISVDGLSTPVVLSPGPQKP
The following applies: protein: recombinant; tags: N-terminal GST; dsDNA, one strand shown. The essentials:
as §1

A further assay has as its target T3, GABPA (Homo sapiens, UniProt Q06546 1-454).
T3 sequence: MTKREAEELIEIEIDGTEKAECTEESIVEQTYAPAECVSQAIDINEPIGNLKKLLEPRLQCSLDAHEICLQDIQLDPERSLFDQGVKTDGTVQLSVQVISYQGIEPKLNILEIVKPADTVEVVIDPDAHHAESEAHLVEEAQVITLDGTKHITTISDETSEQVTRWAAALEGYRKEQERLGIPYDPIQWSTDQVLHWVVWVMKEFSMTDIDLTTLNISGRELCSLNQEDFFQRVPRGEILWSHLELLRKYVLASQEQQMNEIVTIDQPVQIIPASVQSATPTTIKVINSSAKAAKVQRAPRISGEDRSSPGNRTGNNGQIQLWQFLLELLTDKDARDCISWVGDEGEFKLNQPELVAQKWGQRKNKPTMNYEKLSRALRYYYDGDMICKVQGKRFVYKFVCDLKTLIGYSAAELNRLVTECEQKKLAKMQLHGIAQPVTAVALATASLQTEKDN
Particulars: protein: recombinant; tags: N-terminal GST; dsDNA, one strand shown. A digest of the protocol: as §1

In a further assay the target is T4, ERG (Homo sapiens, UniProt P11308 1-479).
T4 sequence: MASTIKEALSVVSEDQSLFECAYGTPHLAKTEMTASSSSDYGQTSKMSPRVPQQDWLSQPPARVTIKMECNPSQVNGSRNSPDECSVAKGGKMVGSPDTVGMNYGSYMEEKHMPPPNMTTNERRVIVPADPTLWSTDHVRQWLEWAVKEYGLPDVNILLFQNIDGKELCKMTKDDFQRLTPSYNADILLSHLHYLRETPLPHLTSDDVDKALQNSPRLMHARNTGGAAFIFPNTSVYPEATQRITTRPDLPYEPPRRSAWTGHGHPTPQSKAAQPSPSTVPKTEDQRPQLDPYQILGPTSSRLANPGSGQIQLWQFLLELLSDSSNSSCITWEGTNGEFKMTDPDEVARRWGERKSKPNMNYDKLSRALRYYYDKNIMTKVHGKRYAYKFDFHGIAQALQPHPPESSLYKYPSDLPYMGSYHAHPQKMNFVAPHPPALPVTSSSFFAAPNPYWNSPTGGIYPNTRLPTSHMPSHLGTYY
Particulars: protein: recombinant; tags: N-terminal GST; dsDNA, one strand shown. A digest of the protocol:
as §1

For the next assay, the target named is ELF1 (Homo sapiens, UniProt P32519 1-619). Particulars: protein: recombinant; tags: N-terminal GST; dsDNA, one strand shown. The essentials:
as §1

In another assay the target is T5, EHF (Homo sapiens, UniProt Q9NZC4 1-300).
T5 sequence: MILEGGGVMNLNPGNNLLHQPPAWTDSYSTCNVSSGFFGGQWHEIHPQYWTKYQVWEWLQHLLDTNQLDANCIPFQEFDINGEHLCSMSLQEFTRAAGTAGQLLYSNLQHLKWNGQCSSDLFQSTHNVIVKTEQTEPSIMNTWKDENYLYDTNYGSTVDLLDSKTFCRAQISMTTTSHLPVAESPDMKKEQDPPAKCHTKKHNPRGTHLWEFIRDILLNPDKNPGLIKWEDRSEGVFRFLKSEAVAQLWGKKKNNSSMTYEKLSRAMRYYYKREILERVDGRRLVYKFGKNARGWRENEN
The following applies: protein: recombinant; tags: N-terminal GST; dsDNA, one strand shown. The essentials:
as §1

A further assay addresses SPI1 (Homo sapiens, UniProt P17947 1-270). The following applies: protein: recombinant; tags: N-terminal GST; dsDNA, one strand shown. The essentials:
as §1

A further assay deals with SPIB (Homo sapiens, UniProt Q01892 1-262). The following applies: protein: recombinant; tags: N-terminal GST; dsDNA, one strand shown. A digest of the protocol: as §1
SPIB, sequence (Q01892 whole entry): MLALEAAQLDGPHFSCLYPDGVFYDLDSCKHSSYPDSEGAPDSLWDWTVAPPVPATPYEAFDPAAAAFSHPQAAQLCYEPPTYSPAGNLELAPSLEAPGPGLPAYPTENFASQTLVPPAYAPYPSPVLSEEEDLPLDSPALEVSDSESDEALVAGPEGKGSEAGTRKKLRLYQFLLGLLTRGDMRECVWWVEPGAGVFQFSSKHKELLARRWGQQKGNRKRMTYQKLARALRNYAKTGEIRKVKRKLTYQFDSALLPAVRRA
A further assay addresses T6, ELK3 (Homo sapiens, UniProt P41970 1-407).
T6 sequence: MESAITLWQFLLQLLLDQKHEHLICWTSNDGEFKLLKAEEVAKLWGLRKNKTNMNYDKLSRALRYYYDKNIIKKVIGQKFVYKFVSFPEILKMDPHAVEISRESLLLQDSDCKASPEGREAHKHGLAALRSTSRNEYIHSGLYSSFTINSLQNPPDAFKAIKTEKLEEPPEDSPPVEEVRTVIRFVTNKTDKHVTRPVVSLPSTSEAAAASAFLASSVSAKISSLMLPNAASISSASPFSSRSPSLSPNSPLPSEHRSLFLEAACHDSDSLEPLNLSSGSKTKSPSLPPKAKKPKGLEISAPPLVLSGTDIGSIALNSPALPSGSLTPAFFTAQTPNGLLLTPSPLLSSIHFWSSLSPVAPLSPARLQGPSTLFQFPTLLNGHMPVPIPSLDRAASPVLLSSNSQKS
Particulars: protein: recombinant; tags: N-terminal GST; dsDNA, one strand shown. A digest of the protocol:
as §1

The next assay deals with T7, FEV (Homo sapiens, UniProt Q99581 1-238).
T7 sequence: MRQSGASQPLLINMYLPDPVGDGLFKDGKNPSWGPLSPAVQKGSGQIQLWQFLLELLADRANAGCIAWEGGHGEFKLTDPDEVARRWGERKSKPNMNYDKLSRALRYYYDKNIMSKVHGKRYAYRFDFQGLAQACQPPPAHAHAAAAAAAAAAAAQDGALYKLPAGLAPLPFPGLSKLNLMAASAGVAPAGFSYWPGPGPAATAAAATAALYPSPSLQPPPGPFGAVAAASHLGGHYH
Particulars: protein: recombinant; tags: N-terminal GST; dsDNA, one strand shown. A digest of the protocol: as §1

The target of a further assay is ETV5 (Homo sapiens, UniProt P41161 1-510). The following applies: protein: recombinant; tags: N-terminal GST; dsDNA, one strand shown. A digest of the protocol:
as §1

The next assay deals with HSF1 (Homo sapiens, UniProt Q00613 1-529). The following applies: protein: recombinant; tags: N-terminal GST; chain copies: 3; dsDNA, one strand shown. The essentials: as §1
HSF1, sequence (Q00613 whole entry): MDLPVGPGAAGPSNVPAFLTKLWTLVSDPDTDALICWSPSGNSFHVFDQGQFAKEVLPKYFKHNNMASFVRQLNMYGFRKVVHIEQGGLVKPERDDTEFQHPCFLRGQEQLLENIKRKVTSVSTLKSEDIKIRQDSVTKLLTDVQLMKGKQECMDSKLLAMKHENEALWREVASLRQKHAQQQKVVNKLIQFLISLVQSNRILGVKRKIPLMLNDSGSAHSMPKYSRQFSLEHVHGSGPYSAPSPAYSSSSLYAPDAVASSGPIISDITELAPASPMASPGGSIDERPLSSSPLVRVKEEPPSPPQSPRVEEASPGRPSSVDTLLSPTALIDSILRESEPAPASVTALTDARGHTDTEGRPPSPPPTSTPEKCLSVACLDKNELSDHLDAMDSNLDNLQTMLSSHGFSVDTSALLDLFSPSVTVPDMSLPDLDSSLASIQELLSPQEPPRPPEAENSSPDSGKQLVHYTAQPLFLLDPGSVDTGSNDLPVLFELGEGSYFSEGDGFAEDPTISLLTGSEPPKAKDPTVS
In another assay the target is T8, SPIC (Homo sapiens, UniProt Q8N5J4 1-248).
T8 sequence: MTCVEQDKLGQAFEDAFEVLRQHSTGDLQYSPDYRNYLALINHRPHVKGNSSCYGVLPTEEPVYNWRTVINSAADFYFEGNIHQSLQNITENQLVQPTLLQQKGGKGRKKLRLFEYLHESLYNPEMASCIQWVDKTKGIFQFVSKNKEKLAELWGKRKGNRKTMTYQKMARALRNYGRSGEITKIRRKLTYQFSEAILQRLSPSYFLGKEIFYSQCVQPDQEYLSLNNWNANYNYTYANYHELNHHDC
Particulars: protein: recombinant; tags: N-terminal GST; dsDNA, one strand shown. The essentials: as §1

The target in another assay is ELF4 (Homo sapiens, UniProt Q99607 1-663). The following applies: protein: recombinant; tags: N-terminal GST; dsDNA, one strand shown. The essentials:
as §1

For the next assay, the target named is T9, ELK4 (Homo sapiens, UniProt P28324-2 1-405).
T9 sequence: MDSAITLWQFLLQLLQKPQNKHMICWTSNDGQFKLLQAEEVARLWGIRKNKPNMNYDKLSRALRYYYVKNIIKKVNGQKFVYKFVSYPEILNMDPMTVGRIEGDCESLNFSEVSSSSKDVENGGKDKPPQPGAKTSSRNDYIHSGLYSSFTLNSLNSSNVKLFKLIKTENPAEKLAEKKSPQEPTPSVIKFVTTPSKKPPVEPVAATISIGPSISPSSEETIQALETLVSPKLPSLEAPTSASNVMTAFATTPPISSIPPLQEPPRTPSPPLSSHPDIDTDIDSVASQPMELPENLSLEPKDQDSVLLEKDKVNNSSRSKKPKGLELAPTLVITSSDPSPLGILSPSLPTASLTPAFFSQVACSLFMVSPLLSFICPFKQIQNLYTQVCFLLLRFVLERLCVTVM
Particulars: protein: recombinant; tags: N-terminal GST; dsDNA, one strand shown. The essentials: as §1

Another assay has as its target T10, ETV2 (Homo sapiens, UniProt O00321 1-342).
T10 sequence: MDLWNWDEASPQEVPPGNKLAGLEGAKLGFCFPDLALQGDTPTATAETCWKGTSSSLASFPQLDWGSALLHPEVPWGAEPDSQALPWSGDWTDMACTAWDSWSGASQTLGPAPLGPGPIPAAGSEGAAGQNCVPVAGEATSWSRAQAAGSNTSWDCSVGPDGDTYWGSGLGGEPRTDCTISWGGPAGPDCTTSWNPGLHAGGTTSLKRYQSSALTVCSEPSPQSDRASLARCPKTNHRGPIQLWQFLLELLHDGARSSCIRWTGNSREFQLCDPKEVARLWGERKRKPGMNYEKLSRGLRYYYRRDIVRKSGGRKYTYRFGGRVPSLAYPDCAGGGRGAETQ
Particulars: protein: recombinant; tags: N-terminal GST; dsDNA, one strand shown. A digest of the protocol: as §1

Another assay concerns the target T11, ELF3 (Homo sapiens, UniProt P78545 1-371).
T11 sequence: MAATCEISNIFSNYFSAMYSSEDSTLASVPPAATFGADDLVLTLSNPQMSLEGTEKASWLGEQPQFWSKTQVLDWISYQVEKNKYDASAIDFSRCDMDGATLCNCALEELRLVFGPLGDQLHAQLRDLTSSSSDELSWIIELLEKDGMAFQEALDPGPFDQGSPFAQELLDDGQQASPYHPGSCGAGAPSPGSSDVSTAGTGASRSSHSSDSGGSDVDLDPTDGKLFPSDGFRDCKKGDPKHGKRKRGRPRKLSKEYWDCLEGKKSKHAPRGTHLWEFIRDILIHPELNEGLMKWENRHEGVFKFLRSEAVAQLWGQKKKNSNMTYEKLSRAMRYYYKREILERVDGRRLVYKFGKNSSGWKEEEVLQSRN
Particulars: protein: recombinant; tags: N-terminal GST; dsDNA, one strand shown. A digest of the protocol:
as §1

A further assay has as its target CRX (Homo sapiens, UniProt O43186 1-299). The following applies: protein: recombinant; tags: N-terminal GST; dsDNA, one strand shown. A digest of the protocol: as §1
The next assay has as its target ETV1 (Homo sapiens, UniProt P50549 1-477). Particulars: protein: recombinant; tags: N-terminal GST; dsDNA, one strand shown. The essentials: as §1

ELF4, sequence (Q99607 whole entry): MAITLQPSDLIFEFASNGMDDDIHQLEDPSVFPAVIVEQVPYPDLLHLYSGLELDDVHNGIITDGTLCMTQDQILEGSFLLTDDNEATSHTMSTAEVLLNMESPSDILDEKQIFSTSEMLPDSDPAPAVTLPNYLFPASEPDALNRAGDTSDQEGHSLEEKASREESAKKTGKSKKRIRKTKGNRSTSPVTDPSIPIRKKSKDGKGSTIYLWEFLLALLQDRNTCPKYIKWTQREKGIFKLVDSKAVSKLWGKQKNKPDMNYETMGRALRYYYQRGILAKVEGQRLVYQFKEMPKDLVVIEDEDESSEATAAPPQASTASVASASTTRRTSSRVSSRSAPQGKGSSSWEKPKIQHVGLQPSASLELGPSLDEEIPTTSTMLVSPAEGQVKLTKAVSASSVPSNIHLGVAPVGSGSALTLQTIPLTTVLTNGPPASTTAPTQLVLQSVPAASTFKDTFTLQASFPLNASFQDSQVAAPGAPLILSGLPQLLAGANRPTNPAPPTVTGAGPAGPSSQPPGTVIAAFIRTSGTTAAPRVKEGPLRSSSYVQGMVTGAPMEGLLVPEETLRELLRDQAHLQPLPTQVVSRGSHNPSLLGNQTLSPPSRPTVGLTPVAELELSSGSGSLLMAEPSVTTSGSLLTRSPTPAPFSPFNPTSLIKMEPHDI
ETV1, sequence (P50549 whole entry): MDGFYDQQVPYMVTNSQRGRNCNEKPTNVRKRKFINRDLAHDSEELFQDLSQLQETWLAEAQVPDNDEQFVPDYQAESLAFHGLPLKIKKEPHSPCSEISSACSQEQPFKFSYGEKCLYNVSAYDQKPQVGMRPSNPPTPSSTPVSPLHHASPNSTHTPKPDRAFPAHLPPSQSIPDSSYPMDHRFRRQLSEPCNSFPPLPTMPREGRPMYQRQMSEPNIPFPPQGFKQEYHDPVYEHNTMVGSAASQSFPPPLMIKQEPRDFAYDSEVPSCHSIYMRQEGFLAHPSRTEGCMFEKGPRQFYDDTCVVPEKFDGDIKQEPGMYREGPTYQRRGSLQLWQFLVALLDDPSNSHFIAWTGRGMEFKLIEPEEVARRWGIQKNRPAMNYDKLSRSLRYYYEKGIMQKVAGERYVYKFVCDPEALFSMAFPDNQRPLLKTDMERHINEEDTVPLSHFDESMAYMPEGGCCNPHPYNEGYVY
ELF1, sequence (P32519 whole entry): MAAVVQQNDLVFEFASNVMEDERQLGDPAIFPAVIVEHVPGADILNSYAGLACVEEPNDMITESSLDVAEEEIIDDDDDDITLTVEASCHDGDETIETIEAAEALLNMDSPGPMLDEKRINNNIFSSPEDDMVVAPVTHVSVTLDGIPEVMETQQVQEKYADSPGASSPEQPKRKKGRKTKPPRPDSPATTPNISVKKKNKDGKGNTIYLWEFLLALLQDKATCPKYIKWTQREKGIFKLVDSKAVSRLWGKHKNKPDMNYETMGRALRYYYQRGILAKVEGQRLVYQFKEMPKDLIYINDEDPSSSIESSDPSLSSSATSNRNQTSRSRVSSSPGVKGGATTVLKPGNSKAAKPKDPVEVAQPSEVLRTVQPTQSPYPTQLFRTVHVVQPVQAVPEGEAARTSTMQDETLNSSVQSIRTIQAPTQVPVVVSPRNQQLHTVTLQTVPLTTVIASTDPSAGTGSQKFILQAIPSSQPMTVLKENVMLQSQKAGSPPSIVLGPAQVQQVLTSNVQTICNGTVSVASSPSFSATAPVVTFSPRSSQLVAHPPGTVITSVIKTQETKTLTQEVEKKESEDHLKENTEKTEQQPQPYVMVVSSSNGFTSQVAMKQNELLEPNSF
CRX, sequence (O43186 whole entry): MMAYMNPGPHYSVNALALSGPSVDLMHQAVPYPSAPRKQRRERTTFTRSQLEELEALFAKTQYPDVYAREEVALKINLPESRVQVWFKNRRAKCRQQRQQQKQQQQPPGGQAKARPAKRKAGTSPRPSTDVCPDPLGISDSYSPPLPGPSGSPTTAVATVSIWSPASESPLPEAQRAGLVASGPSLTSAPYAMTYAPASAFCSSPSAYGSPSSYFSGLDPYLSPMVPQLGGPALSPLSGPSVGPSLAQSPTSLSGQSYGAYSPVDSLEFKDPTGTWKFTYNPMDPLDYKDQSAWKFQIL
ETV5, sequence (P41161 whole entry): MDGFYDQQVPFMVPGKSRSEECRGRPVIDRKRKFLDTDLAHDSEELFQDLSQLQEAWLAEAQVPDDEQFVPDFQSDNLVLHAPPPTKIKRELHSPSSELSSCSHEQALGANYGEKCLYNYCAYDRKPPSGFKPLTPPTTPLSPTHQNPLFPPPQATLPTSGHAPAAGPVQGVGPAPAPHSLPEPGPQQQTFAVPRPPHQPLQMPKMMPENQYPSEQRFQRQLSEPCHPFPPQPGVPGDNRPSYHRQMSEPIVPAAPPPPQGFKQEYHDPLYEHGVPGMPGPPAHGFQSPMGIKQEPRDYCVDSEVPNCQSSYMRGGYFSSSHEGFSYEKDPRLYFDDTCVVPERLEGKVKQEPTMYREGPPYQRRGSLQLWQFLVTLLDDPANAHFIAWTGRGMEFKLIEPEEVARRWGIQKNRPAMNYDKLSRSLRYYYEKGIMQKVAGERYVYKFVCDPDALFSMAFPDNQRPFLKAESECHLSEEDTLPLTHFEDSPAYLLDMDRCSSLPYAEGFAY

For AAAGAT, the binding signal with FLI1 is 1.18 fold enrichment (6-mer frequency, TF over GST control); with ELK1 it was 1.21 fold enrichment (6-mer frequency, TF over GST control); in the assay with GABPA, 1.21 fold enrichment (6-mer frequency, TF over GST control); with ERG, 1.21 fold enrichment (6-mer frequency, TF over GST control); in the assay with ELF1 it was 1.26 fold enrichment (6-mer frequency, TF over GST control); with EHF, 1.18 fold enrichment (6-mer frequency, TF over GST control). Moreover, the binding signal is 1.23 fold enrichment (6-mer frequency, TF over GST control) in the assay with SPI1; 1.3 fold enrichment (6-mer frequency, TF over GST control) with SPIB; 1.13 fold enrichment (6-mer frequency, TF over GST control) in the assay with ELK3; 1.15 fold enrichment (6-mer frequency, TF over GST control) in the assay with FEV; 1.25 fold enrichment (6-mer frequency, TF over GST control) in the assay with ETV5; 1.67 fold enrichment (6-mer frequency, TF over GST control) with HSF1. The binding signal with SPIC is 1.22 fold enrichment (6-mer frequency, TF over GST control); with ELF4, 1.24 fold enrichment (6-mer frequency, TF over GST control); in the assay with ELK4 it was 1.24 fold enrichment (6-mer frequency, TF over GST control); in the assay with ETV2, 1.17 fold enrichment (6-mer frequency, TF over GST control); in the assay with ELF3, 1.16 fold enrichment (6-mer frequency, TF over GST control); in the assay with CRX it was 1.75 fold enrichment (6-mer frequency, TF over GST control). In addition, the binding signal with ETV1 is 1.27 fold enrichment (6-mer frequency, TF over GST control).
